EphB4 ephrin blk: EphB4-ephrin-B2 interaction antagonism; P54760; EphB4 LBD / TNYL-RAW-Alexa532 peptide, fluorescence polarization; inhibition, % at 7 µM; 97,000 compounds, 0.15% hits;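 active = inhibition above the screen-wide mean inhibition plus 3 SD, cut at about 15% in these data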;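 also: 0% = DMSO wells and 100% = excess unlabeled TNYL-RAW peptide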
Target sequence (P54760 whole entry, looked up, the tested form may be a part): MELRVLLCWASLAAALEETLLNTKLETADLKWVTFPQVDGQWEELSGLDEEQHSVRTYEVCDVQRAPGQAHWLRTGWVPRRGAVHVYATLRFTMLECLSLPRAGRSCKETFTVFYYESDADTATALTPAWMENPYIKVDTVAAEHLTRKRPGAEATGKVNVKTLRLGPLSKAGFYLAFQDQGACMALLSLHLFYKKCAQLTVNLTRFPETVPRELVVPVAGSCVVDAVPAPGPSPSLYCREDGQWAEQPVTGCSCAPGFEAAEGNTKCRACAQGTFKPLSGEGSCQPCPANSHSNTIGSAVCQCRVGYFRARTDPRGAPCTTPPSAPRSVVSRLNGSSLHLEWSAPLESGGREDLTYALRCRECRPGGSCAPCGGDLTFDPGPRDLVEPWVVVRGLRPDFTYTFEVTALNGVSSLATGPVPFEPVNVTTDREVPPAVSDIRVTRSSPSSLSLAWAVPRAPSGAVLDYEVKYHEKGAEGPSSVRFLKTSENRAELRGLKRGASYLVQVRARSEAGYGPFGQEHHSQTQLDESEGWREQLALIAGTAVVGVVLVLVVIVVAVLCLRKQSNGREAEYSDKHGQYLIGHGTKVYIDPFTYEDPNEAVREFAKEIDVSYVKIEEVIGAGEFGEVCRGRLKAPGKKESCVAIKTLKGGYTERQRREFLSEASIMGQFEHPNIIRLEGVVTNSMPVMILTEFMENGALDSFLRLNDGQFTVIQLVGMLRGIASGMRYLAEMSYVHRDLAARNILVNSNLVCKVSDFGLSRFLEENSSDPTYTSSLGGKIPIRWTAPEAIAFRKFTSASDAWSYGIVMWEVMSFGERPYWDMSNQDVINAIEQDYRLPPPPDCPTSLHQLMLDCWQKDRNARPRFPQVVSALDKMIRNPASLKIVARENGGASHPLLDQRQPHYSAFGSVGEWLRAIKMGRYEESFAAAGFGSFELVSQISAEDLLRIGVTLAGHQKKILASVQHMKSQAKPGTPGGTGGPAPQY
CYP2C19 inh: human CYP2C19 inhibition. 96,000 compounds, 21% hits. CYP2C19 Supersomes, luciferin-H EGE luminescence, 30 min. P33261. inhibition, % at 5 µM;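 active = CYP2C19 inhibition above a set limit at 5 µM in the primary screen, cut at about 50% in these data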;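 also: plate controls were negative control wells for no effect and 2.5 mM tranylcypromine positive control for full effect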
CYP2C19 act: activators of human cytochrome P450 2C19; 96,000 tested, under 10 active; recombinant CYP2C19, luciferin-H EGE luminescence; active compounds read high; 0 = fully inhibited enzyme, 1 = untreated enzyme; activation factor at 5 µM; AID 1025; P33261;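 active = activation factor of at least 2 at 5 µM in the primary screen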;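 also: 0 = wells with 2.5 mM tranylcypromine and 1 = vehicle-only wells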
CYP2C9 act: increases human cytochrome P450 2C9 activity | P11712 | recombinant CYP2C9, luciferin-H conversion, luminescence; active compounds read high; factor 1 = untreated enzyme, 0 = blocked | activation factor at 5 µM | 96,000 compounds, 1.4% hits | AID 1024;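 active = activation factor of 2 or more for CYP2C9 at a 5 µM dose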;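 also: 0 = sulfaphenazole-blocked wells and 1 = vehicle-only wells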
CYP2C9 inhib: blocks human cytochrome P450 2C9; P11712; CYP2C9 Supersomes, luciferin-H conversion, luminescence; inhibition, % at 5 µM; 96,000 compounds, 20% hits;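 active = blocking of liver enzyme CYP2C9 beyond about 50% at 5 µM, limit read from the data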
Numbers without * were called inactive; . = not tested or not shown. This is a sample that favours compounds with a hit; in the whole collection about 27% have one here.

SMILES	EphB4 ephrin blk	CYP2C19 inh	CYP2C19 act	CYP2C9 act	CYP2C9 inhib
Cn1c(=O)oc2cc(S(=O)(=O)NC3CCN(Cc4ccccc4)CC3)ccc21	2	.	.	.	.
O=C(NCCc1ccccc1)C1CCN(S(=O)(=O)c2ccc(-c3nn[nH]n3)cc2)CC1	-2	5	1	0.2	83*
CCCOc1ccccc1C1NC(=O)NC(C)=C1C(=O)OCCOCC (stereo not given)	9	24	0.8	0.8	21
Cc1c(N=C/C=C2/N(C)c3ccccc3C2(C)C)c(=O)n(-c2ccccc2)n1C	2	.	.	.	.
CCOc1ccc(N(C)S(=O)(=O)c2ccc3[nH]cc(C(=O)NCC4CCCO4)c(=O)c3c2)cc1 (stereo not given)	9	24	0.8	0.3	74*
O=C(Cn1cc2c(n1)CCCCC2)NCCCN1CCOCC1	.	-5	1.1	1	2
COC(=O)C1=C(N)OC2=C(C(=O)CC(C)(C)C2)C1c1cccnc1 (stereo not given)	.	18	0.8	0.9	9
CCOC(=O)CSc1nnc(CNC(=O)c2ccc(OC)c(OC)c2)n1C	-1	-20	1.2	1.2	-19
CCCc1nc(N)c(C#N)c(N)c1C#N	-10	-3	1	1	-1
O=C(Nc1cnn(Cc2ccc(Cl)cc2)c1)c1cnccn1	-1	42	0.6	0.4	62*
C(=NCCCN1CCOCC1)c1ccc2c(c1)OCO2	.	-10	1.1	1	2
O=C(NCc1ccncc1)c1nnc(Cc2c(F)cccc2Cl)o1	0	80*	0.2	0.2	83*
CCc1c(O)nc(SC2CC(=O)N(c3ccccc3)C2=O)[nH]c1=O (stereo not given)	-5	29	0.7	0.3	67*
COc1nc(N)c(S(=O)(=O)c2ccccc2C)cc1C#N	3	78*	0.2	1.9	-86
O=C(CSc1nnc(SCC(=O)c2ccco2)s1)c1ccco1	-1	-11	1.1	0.9	7
Cc1nc(SC2CC(=O)N(c3cc(Cl)cc(Cl)c3)C2=O)nc2c1CCCC2 (stereo not given)	3	28	0.7	0.5	47
O=C1NC(c2ccccc2)=C(c2ccc3ccccc3n2)C(c2ccncc2)N1 (stereo not given)	-5	83*	0.2	0.1	89*
COc1ccc(-c2nc(CNS(=O)(=O)c3cc(OC)ccc3OC)cs2)cc1	.	70*	0.3	0.3	72*
CC(C)CNC(=O)c1ccccc1Oc1ccccc1	3	75*	0.2	0.6	40
CCOC(=O)C(Cc1cc(C(C)=O)ccc1OC(C)C)C(=O)OCC	4	60*	0.4	0.4	61*
COc1ccccc1NC(=S)N1CCC(NC(=O)NC23CC4CC(CC(C4)C2)C3)CC1	-3	29	0.7	0.9	5
CCN(CC)Cc1nc2c(c(=O)[nH]1)C1(CCCC1)Cc1ccccc1-2	3	47	0.5	0.1	87*
CCOc1ccc(Cc2nc(N)nc(N)n2)cc1	2	.	.	.	.
O=C(Nc1ccc2c(c1)CCC2)c1cc2ccccc2o1	-4	16	0.8	1.3	-28
CCCCC(=O)NC(Nc1ccc(C)cn1)(C(=O)OCC)C(F)(F)F (stereo not given)	-4	66*	0.3	0.8	18
SMILES	EphB4 ephrin blk	CYP2C19 inh	CYP2C19 act	CYP2C9 act	CYP2C9 inhib
COc1ccc2c(Cl)c(C(=O)NCCCn3ccnc3)sc2c1Cl	-2	88*	0.1	0.1	88*
CCc1nc(SCC(=O)N2CCN(C(=O)c3ccco3)CC2)c2c3c(sc2n1)CCCC3	.	11	0.9	0.4	59*
Cc1ccc(NC(=O)Cn2cnc3sc(C(=O)NCc4ccco4)c(C)c3c2=O)cc1Cl	-1	9	0.9	1	0
CCc1cc(=O)oc2cc3oc(C)c(C)c3cc12	-9	44	0.6	0.8	17
CC(Sc1ccsc1[N+](=O)[O-])C(=O)NCCc1ccc(Cl)cc1 (stereo not given)	-1	57*	0.4	0.3	70*
CCCCOC(=O)n1c(=O)oc2ccccc21	5	15	0.8	1.1	-14
CCc1cccc(CC)c1NC(=O)CSc1nnc(C(C)C)n1CC	6	1	1	1.1	-14
O=C(COC(=O)c1ccc(NS(=O)(=O)c2ccc3c(c2)OCCO3)cc1)NCC1CCCO1 (stereo not given)	-3	37	0.6	0.2	83*
COc1ccc(Cc2nc(C(=O)Nc3ccc(F)cc3)cs2)cc1	-6	89*	0.1	0.1	87*
CNC(=O)CCSc1ccc(C)cc1	1	.	.	.	.
COC(=O)c1[nH]c2cc(C)ccc2c1NC(=O)CN1CCN(c2ccccc2OC)CC1	-2	24	0.8	0.7	30
Cc1ccc2nc(C)cc(Nc3ccc4c(c3)OCCO4)c2c1	0	20	0.8	0.3	68*
CCn1cc(C(=O)NCCCN(C)c2ccccc2)c(=O)c2cc(S(=O)(=O)N(C)C)ccc21	.	-8	1.1	0.5	48
CCOC(=O)c1c(NC(=O)Cc2cccs2)sc(C(=O)N2CCCCC2)c1C	-4	65*	0.3	0.3	65*
COc1ccc(C(=O)C2CCN(C(=O)c3ccc(C)cc3)CC2)cc1	-1	44	0.6	0.7	29
O=C(CSc1ccc2c(c1)OCCO2)Nc1ccc2c(c1)OCO2	2	100*	0	0.1	92*
Cc1ccc(S(=O)(=O)N(CC(=O)Nc2cccc(N(C)S(C)(=O)=O)c2)c2ccc(Cl)c(Cl)c2)cc1	0	80*	0.2	0	100*
COC(=O)c1ccc(COC(=O)c2ccc(-n3cnnn3)cc2)o1	2	14	0.9	0.4	64*
COC(=O)c1ccccc1NC(=O)CSc1n[nH]c(C)n1	-1	.	.	.	.
O=C(CSc1nc2ccc([N+](=O)[O-])cc2[nH]1)NCCc1ccccc1	4	82*	0.2	0.2	81*
O=C(CN(C(=O)CNC(=O)c1cccs1)c1ccc2c(c1)OCCO2)NC1CCCC1	6	25	0.8	0.1	91*
COc1ccc(OCc2ccc(C(=O)NN)cc2)cc1	-1	92*	0.1	0.3	69*
COc1ccc(OC(C)C(=O)NCc2cccnc2)cc1 (stereo not given)	2	37	0.6	0.7	35
COc1ccccc1C(=O)Nc1nc(-c2ccc(S(=O)(=O)N3CCOCC3)cc2)cs1	1	34	0.7	0.5	47
O=C(c1cc2n(n1)C(C(F)(F)F)CC(c1ccco1)N2)N1CCc2ccccc2C1 (stereo not given)	0	12	0.9	0.6	40
COc1ccc(NC(=O)N2CCN(c3cccc(C(F)(F)F)c3)CC2)cc1OC	-4	-4	1	1.4	-37
CCOc1ccc(NC(=O)CSc2nc3ccccc3c(=O)n2CCNC(C)=O)cc1	7	6	0.9	0.9	6
CCCCCCCCNC(=O)C(CCC(=O)OCc1ccccc1)NC(C)=O (stereo not given)	0	75*	0.3	0.9	7
CSc1ccccc1NC(=O)c1ccccc1N(C)S(C)(=O)=O	-5	32	0.7	1.2	-22
